Screening data from PubChem.
Compounds with a hit are over-represented: about 1.2% of the library has one in this group of screens.
GCN5L2 inh: qHTS Assay for Inhibitors of GCN5L2; Histone acetyltransferase KAT2A (Homo sapiens), Q92830; GCN5L2 HAT assay, ThioGlo1 CoA-SH fluorescence; Potency, µM (doses to about 58.9 µM), inactives show at the top dose activity change, negative = inhibition, usual class: inhibitors; actives 0.21% (n = 390,000); AID 504327, 2011
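Preincubate 20nM GCN5L2 with compound 15 min, RT → add 50uM ThioGlo1 + 75uM H3(1-25) + 70uM acetyl-CoA → read fluorescence 0 and 20 min. Primary qHTS; fluorescent artifacts likely.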
RGS12 GoLoco inh: qHTS Assay for Inhibitors of RGS12 GoLoco Motif Activity (Red Fluorophore) | Guanine nucleotide-binding protein G(i) subunit alpha-1 (Homo sapiens), P63096 | Gai1:RGS12 GoLoco peptide FP, rhodamine, 10 min | Potency, µM (doses to about 61.6 µM), for the others: at the highest dose activity, negative = inhibition, hits mostly inhibitors | actives 0.44% (n = 230,000); active = well fitted inhibition curve with a large enough effect, not every such curve was filed as active; inactive = no such curve, though single readings can be large or run the other way; note: nearly all actives have a fitted effect of over 30% in size
Target sequence (P63096 whole entry, looked up): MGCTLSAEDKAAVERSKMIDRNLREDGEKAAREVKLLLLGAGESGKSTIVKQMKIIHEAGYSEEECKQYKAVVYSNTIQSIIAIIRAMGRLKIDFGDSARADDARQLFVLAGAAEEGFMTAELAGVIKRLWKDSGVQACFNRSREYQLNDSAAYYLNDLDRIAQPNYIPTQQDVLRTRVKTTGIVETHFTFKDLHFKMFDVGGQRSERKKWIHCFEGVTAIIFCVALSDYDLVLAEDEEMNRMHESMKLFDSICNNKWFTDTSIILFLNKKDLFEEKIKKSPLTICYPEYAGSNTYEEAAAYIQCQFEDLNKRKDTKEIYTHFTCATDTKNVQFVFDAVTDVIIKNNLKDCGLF
TRb SRC2 PPI: qHTS for Inhibitors of the Interaction of Thyroid Hormone Receptor and Steroid Receptor Coregulator 2; TRbeta-SRC2 peptide binding, fluorescence polarization; receptor liganded with 1 µM T3; Potency, µM (top dose mostly 106 µM), without a hit: top-dose activity change, negative = inhibition, hits mostly inhibitors; actives 0.065% (n = 280,000); AID 1469, 2008;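 note: plate controls were bound peptide for no effect and peptide without receptor for full effect; nearly all actives have a fitted effect of over 50% in size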
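Compounds were added to 0.6 uM TRb ligand-binding domain and 20 nM Texas Red-labeled SRC2 peptide in Tris buffer containing 1 uM T3, incubated 5 hr at ambient temperature, then read by fluorescence polarization.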
TexasRed fluor: Total Fluorescence Counterscreen for Inhibitors of the Interaction of Thyroid Hormone Receptor and Steroid Receptor Coregulator 2; TRb/SRC2 Texas Red total fluorescence interference; Potency, µM (doses to about 106 µM), inactives show top-dose fluorescence change, negative = quenching; actives 0.29% (n = 280,000); AID 1479, 2009; active = well fitted curve in either direction with a large enough effect; inconclusive = small, poorly fitted or top-dose-only effect
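Human TRb ligand-binding domain at 0.6 uM with 20 nM Texas Red SRC2 peptide in Tris buffer containing 1 uM T3 and 5% DMSO, incubated with compound 5 h at ambient temperature. Total fluorescence (555/632 nm) calculated as parallel + 2 × perpendicular.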
VDR inhibitor: Inhibitors of the vitamin D receptor (VDR): qHTS | Vitamin D3 receptor (Homo sapiens), P11473 | VDR-SRC2-3 peptide fluorescence polarization, 2 h | actives 0.93% (n = 400,000) | Potency, µM, without a hit: max response, negative = inhibition, actives largely listed as inhibitors
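Fluorescence polarization assay measuring small-molecule disruption of VDR binding to the coregulator peptide SRC2-3. Compounds were pin-transferred (23 nl) into the reagent mix and incubated 2 h at room temperature before reading.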
* marks the source's active call; other numbers are inactive results; i = inactive; ? = inconclusive; · = no result given; ! = not active in a repeat; [ ] = remark or other dose. Unless noted, calls come from the whole dose curve; as a rule, active = well fitted curve in the direction sought with a large enough effect; inconclusive = small, poorly fitted or top-dose-only effect, or another doubt; inactive = no such curve, though single readings can be large; an effect the other way counts as inactive or inconclusive. Unless noted, % is set by controls: 0 for no effect and ±100 for the full control effect; potency is the fitted concentration of half-maximal effect.

SMILES	GCN5L2 inh	RGS12 GoLoco inh	TRb SRC2 PPI	TexasRed fluor	VDR inhibitor
CCC(C(=O)O)C1CCC(C)C(C(C)C(O)C(C)C(=O)C(CC)C2OC3(C=CC(O)[C@@]4(CC[C@](C)(C5CC[C@@](O)(CC)C(C)O5)O4)O3)C(C)CC2C)O1 (some centres not stated)	4%	28µM*	7%	-3%	-10%
NNC(=O)c1[nH]c2ccc(Cl)cc2c1-c1ccccc1	-1%	0%	0%	-2%	79µM*
Cc1nc(N=Nc2cc([N+](=O)[O-])ccc2Cl)c(COP(=O)(O)O)c(C=O)c1O	?	·	5%	?	45µM*
CC1=C(C(=O)O)N2C(=O)[C@@H](NC(=O)[C@@H](N)c3ccccc3)[C@@H]2SC1	7%[21.4 µM]	-10%[21.6 µM]	-4%[53 µM]	-7%[53 µM]	1%
CO/N=C(/C(=O)N[C@@H]1C(=O)N2C(C(=O)O)=C(COC(N)=O)CS[C@H]12)c1ccco1	?	-3%	-4%	1%	50µM*
CCOc1ccc(C2c3c(oc4ccc(C)cc4c3=O)C(=O)N2CCCN(C)C)cc1 (configuration not stated)	9%	·	0%	3%	0%
O=C(CSc1nc(-c2ccccc2)[nH]c1-c1ccccc1)Nc1ccc2c(c1)OCO2	1%	·	9%	-2%	9%
Cc1ccc(-n2cccc2/C=C2/NC(=O)N(CC(=O)Nc3cccc(C)c3)C2=O)cc1	-8%	7.9µM*	6%	-2%	-5%
NC(=O)C1CCN(c2cc(Cl)nc(N)n2)CC1	-6%	-5%	6%	0%	79µM*
O=C1C=CC(=O)N1c1ccc2ccccc2c1	·	·	·	·	79µM*
COc1ccc2c(c1)OC1(O)COc3cc(OC)c(OC)cc3C1=C2 (configuration not stated)	-25%	4%	-2%	-9%	6%
CCOc1ccccc1C1NC(c2ccc3c(c2)OCO3)=CC(c2ccccc2O)N1 (configuration not stated)	·	·	·	·	-16%
COc1ccc2c(CC(=O)OCC(=O)Nc3ccc(C)cc3)coc2c1	-10%	·	·	·	-1%
COC(=O)c1cccc(-c2ccc(C(c3c(C)[nH][nH]c3=O)c3c(C)[nH][nH]c3=O)o2)c1	-3%	2%	-28%	-5%	-27%
Cc1ccc(S(=O)(=O)SC/C=C/CSS(=O)(=O)c2ccc(C)cc2)cc1	·	·	·	·	45µM*
COc1cc(OC)cc(-c2nnc3n2N=C(c2cc(OC)ccc2OC)CS3)c1	·	·	-5%	0%	·
C/C(=N\NC(=O)c1cccs1)c1cccnc1	-6%	0%	-9%	-1%	79µM*
CCOC(=O)c1[nH]c(C)c(C(=O)NCc2ccc(Cl)cc2)c1C	1%	10%	-3%	-4%	-1%
N#CC1=C(S)N(c2ccc(F)cc2)C2(CCCCC2)NC1=O	13%	-3%	-6%	-6%	?
CN1CCC(=C2c3ccccc3Sc3ccccc32)CC1	0%	18µM*!	2%	0%	-19%
CN1C/C(=C/c2cccnc2)C(=O)/C(=C/c2cccnc2)C1	4%	-2%	2%	2%	45µM*
C[C@H]1C=CC(=O)C[C@H]1c1c(F)cccc1Cl	·	·	2%	-3%	-7%
Cc1sc2ccccc2[n+]1CC(=O)O	5%	80%	11%	1%	22µM*
CN(C)c1ccc2c(-c3ccccc3)c3ccc(=[N+](C)C)cc-3oc2c1	?	·	0.1µM*	0.89µM*[fluorescent]	45µM*
CNc1nc(-c2ccccc2)c(-c2ccccc2)s1	·	·	·	·	-1%
COc1cc2cc3c4c(cc(OC)c(OC)c4c2cc1OC)CCN3C	·	-17%	?	-6%	·
CO[C@H]1COC(=O)[C@H](C)COC(=O)[C@H](C)NC(=O)C/C=C\[C@H]1C	·	·	-2%[11.2 µM]	3%[11.2 µM]	·
NC(=O)CC(NSc1ccccc1[N+](=O)[O-])C(=O)O (configuration not stated)	-1%	0%	-13%	-2%	?
c1ccc2c(-n3ccnc3)nc(-c3ccoc3)nc2c1	-27%	0%	-1%	-4%	32µM*
CN1CCc2nc(N)nc(-c3nc(N)nc4c3CN(C)CC4)c2C1	·	-1%[14.2 µM]	·	·	·
